Results as given in the antibiotic and cytotoxicity screens of Wong et al. (2023).
In all, about 39,000 compounds went through this assay and about 3,300 (8.5%) were called active. This is one part of a sample in which actives are shown more often than they occur.

These compounds were tested on HepG2 (assay: cytotoxicity call (relative viability < 0.9)). Conditions: 10 µM.

SMILES | cytotoxicity call
C[C@H]1CN([C@@H](C)CO)C(=O)c2cccc(NS(=O)(=O)c3cn(C)cn3)c2O[C@H]1CN(C)CC1CCCCC1 | inactive
COCC(=O)Nc1ccc2c(c1)[C@@H]1C[C@@H](CC(=O)N3CCOCC3)O[C@H](CO)[C@@H]1O2 | inactive
CS(=O)(=O)N1C[C@H]2CN(C(=O)c3cnccn3)C[C@@H]2C1 | inactive
Cc1c(CN2CCN(C(=O)[C@H](C)O)CC2)sc2c(N3CCOCC3)nc(-c3cnc(N)nc3)nc12 | active
C[C@H](CO)N1C[C@H](C)[C@@H](CN(C)Cc2ccncc2)Oc2c(NC(=O)c3cnccn3)cccc2C1=O | inactive
Cc1ccc(S(=O)(=O)N(C)C[C@@H]2OCCCC[C@@H](C)Oc3ccc(NS(=O)(=O)c4ccc(Cl)cc4)cc3C(=O)N([C@@H](C)CO)C[C@@H]2C)cc1 | inactive
CCCN(C)C[C@H]1OCCCC[C@H](C)Oc2ccc(NC(=O)c3ccccc3)cc2C(=O)N([C@@H](C)CO)C[C@H]1C | inactive
C[C@H](CO)N1C[C@H](C)[C@@H](CN(C)C(=O)Nc2ccc(C(F)(F)F)cc2)Oc2ccc(NC(=O)CCCCCC(=O)Nc3ccccc3N)cc2C1=O | inactive
Cc1ccc(S(=O)(=O)N(C)C[C@H]2OCCCC[C@@H](C)Oc3ccc(NC(=O)C4CCCCC4)cc3C(=O)N([C@@H](C)CO)C[C@H]2C)cc1 | inactive
CCOC(=O)[C@H]1C/C=C/C[C@H](C(=O)OCC)C(=O)O[C@H]2[C@@H](OC)O[C@H](CO)[C@@H](OC(=O)c3ccc(Br)cc3)[C@@H]2OC1=O | inactive
Cc1cc(C(F)(F)F)cc(Cl)n1 | inactive
C[C@H](CO)N1C[C@H](C)[C@H](CN(C)C(=O)Nc2ccc(F)cc2)Oc2c(NC(=O)Nc3cccc4ccccc34)cccc2C1=O | active
C[C@@H]1CN([C@@H](C)CO)C(=O)Cc2cc(NC(=O)Nc3ccc(C(F)(F)F)cc3)ccc2O[C@H]1CN(C)C(=O)Nc1cccc2ccccc12 | inactive
CC1C2CCC3C4CC=C5CC(N(C)C)CCC5(C)C4CCC32CN1C (centres undefined) | active
C[C@@H]1CN([C@@H](C)CO)C(=O)c2c(c3ccccc3n2C)-c2ccccc2CO[C@@H]1CN(C)Cc1ccc(O)cc1 | inactive
CO[C@@H]1CN(C)C(=O)c2ccc(NC(=O)c3ccccc3)cc2OC[C@@H](C)N(C(=O)CN(C)C)C[C@@H]1C | inactive
Cc1ccc(S(=O)(=O)N(C)C[C@H]2OCCCC[C@@H](C)Oc3ccc(NC(=O)Nc4ccc5c(c4)OCO5)cc3C(=O)N([C@@H](C)CO)C[C@H]2C)cc1 | inactive
Cc1cc(-c2cc[nH]n2)c(C)s1 | inactive
C[C@@H]1CN([C@@H](C)CO)S(=O)(=O)c2ccc(C#Cc3cccnc3)cc2O[C@@H]1CN(C)C(=O)Nc1ccc2c(c1)OCO2 | inactive
Cc1ccccc1S(=O)(=O)N(C)C[C@@H]1Oc2ccc(NC(=O)Nc3cc(Cl)cc(Cl)c3)cc2CC(=O)N([C@@H](C)CO)C[C@@H]1C | inactive
C[C@@H]1CCCCO[C@H](CN(C)C(=O)Nc2cccc3ccccc23)[C@H](C)CN([C@@H](C)CO)C(=O)c2cc(NC(=O)Nc3ccc(C(F)(F)F)cc3)ccc2O1 | active
Cc1ccc(S(=O)(=O)NCCC(=O)N2CCOCCOCCOCC2)cc1 | inactive
C=CCC[C@H](Cc1ccc(F)cc1)C(=O)OC[C@@H](Cc1c[nH]c2ccccc12)NC(=O)[C@H](CC=C)CC(=O)N(CCO)Cc1ccccc1 | active

SMILES | cytotoxicity call
C[C@@H]1CCCCO[C@@H](CN(C)S(=O)(=O)c2ccc(Cl)cc2)[C@@H](C)CN([C@H](C)CO)C(=O)c2cc(NS(=O)(=O)c3ccc(Cl)cc3)ccc2O1 | inactive
C[C@@H]1CN([C@H](C)CO)C(=O)c2cc(C3=CCCC3)cnc2O[C@@H]1CN(C)C(=O)Nc1ccc(C(F)(F)F)cc1 | active
O=C(C[C@H]1C[C@@H]2c3cc(NS(=O)(=O)c4ccc(F)cc4)ccc3O[C@@H]2[C@H](CO)O1)NCc1ccc(Oc2ccccc2)cc1 | inactive
O=C(N[C@H](NC(=S)Nc1ccc(F)c([N+](=O)[O-])c1)C(Cl)(Cl)Cl)C(c1ccccc1)c1ccccc1 | active
C[C@H]1CN([C@@H](C)CO)C(=O)Cc2cc(NS(=O)(=O)c3ccc(Cl)cc3)ccc2O[C@H]1CN(C)Cc1ccc(-c2ccccc2)cc1 | active
C[C@H]1CN([C@@H](C)CO)C(=O)c2cccc(NC(=O)c3cnccn3)c2O[C@@H]1CN(C)S(=O)(=O)c1ccccc1 | inactive
CC(=O)OC1CCC2(C)C(CCC3(C)C2CC=C2C4CC(C)(C)CCC4(C(=O)O)CCC23C)C1(C)C (centres undefined) | inactive
Cc1ccc(S(=O)(=O)N(C)C[C@@H]2OCCCC[C@H](C)Oc3ccc(NC(=O)Nc4ccc(C(F)(F)F)cc4)cc3C(=O)N([C@H](C)CO)C[C@H]2C)cc1 | inactive
Cc1noc(C)c1NC(=O)N(C)C[C@H]1Oc2ccc(NS(=O)(=O)c3ccccc3)cc2C(=O)N([C@H](C)CO)C[C@H]1C | inactive
C[C@H]1CN([C@@H](C)CO)S(=O)(=O)c2ccc(C#CC3CC3)cc2O[C@H]1CN(C)Cc1ccccc1F | inactive
CC(C)NC(=O)N(C)C[C@@H]1OCc2cn(nn2)CCCC(=O)N([C@@H](C)CO)C[C@H]1C | inactive
C[C@@H]1CCCCO[C@@H](CN(C)Cc2ccccc2)[C@H](C)CN([C@H](C)CO)C(=O)c2cc(NC(=O)Nc3ccccc3)ccc2O1 | active
CC(C)NC(=O)N(C)C[C@@H]1Oc2cc(C#Cc3cccc(F)c3)ccc2S(=O)(=O)N([C@@H](C)CO)C[C@@H]1C | inactive
C[C@@H]1CN([C@H](C)CO)C(=O)c2cc(NC(=O)Nc3ccc(C(F)(F)F)cc3)ccc2O[C@@H](C)CCCCO[C@@H]1CN(C)Cc1ccc(Cl)c(Cl)c1 | inactive
CCCNC(=O)N1C[C@H](O)COC[C@@H]2O[C@H](CC(=O)NCCCN3CCOCC3)CC[C@H]21 | inactive
COc1ccc(S(=O)(=O)Nc2ccc3c(c2)C(=O)N([C@@H](C)CO)C[C@H](C)[C@@H](CN(C)Cc2ccccc2)OCCCC[C@@H](C)O3)cc1 | inactive
CC(C)CC#Cc1ccc2c(c1)O[C@@H](CN(C)C(=O)Cc1ccncc1)[C@H](C)CN([C@H](C)CO)S2(=O)=O | inactive
C[C@H](CO)N1C[C@H](C)[C@@H](CN(C)C(=O)Cc2cccnc2)Oc2ncc(C#Cc3ccccc3F)cc2C1=O | inactive
C[C@H]1CN([C@@H](C)CO)C(=O)c2cccc(NC(=O)Nc3ccc(C(F)(F)F)cc3)c2O[C@@H]1CN(C)C(=O)Nc1cccc2ccccc12 | active
C[C@@H]1CCCCO[C@H](CN(C)C(=O)Nc2ccc(F)cc2)[C@@H](C)CN([C@H](C)CO)C(=O)c2cc(NC(=O)C3CCCCC3)ccc2O1 | inactive
C[C@@H]1CN([C@@H](C)CO)C(=O)Cc2cc(NC(=O)CCC(F)(F)F)ccc2O[C@@H]1CN(C)S(=O)(=O)c1ccccc1 | active
O=C(NO)c1cn(CC(=O)N2CCC3(CC2)C(=O)NCN3c2ccccc2)nn1 | inactive
CCOC(=O)Nc1nc2ccccc2[nH]1 | inactive

SMILES | cytotoxicity call
Cc1noc(C)c1S(=O)(=O)Nc1cccc2c1O[C@@H](CN(C)C(=O)Nc1ccccc1)[C@@H](C)CN([C@H](C)CO)C2=O | inactive
C[C@@H]1CCCCO[C@H](CN(C)C(=O)Nc2ccc(C(F)(F)F)cc2)[C@@H](C)CN([C@@H](C)CO)C(=O)c2cc(NS(=O)(=O)c3cccs3)ccc2O1 | active
CCCN(C)C[C@@H]1OCCCC[C@H](C)Oc2ccc(NC(=O)Nc3ccc4c(c3)OCO4)cc2C(=O)N([C@H](C)CO)C[C@@H]1C | inactive
C[C@@H]1CN([C@H](C)CO)C(=O)CCCn2cc(nn2)CO[C@@H]1CN(C)C(=O)Nc1ccc(N2CCCCC2)cc1 | inactive
Cc1ccc(OC(=O)N(C)C[C@H]2OCc3ccccc3-c3ccccc3C(=O)N([C@H](C)CO)C[C@H]2C)cc1 | inactive
C[C@@H]1CN([C@@H](C)CO)C(=O)Cc2cc(NS(=O)(=O)c3ccc(Cl)cc3)ccc2O[C@H]1CN(C)Cc1ccc(Oc2ccccc2)cc1 | active
C[C@H]1CN([C@@H](C)CO)C(=O)c2cc(NC(=O)C3CCCCC3)ccc2O[C@@H]1CN(C)Cc1ccc(C(F)(F)F)cc1 | inactive
C[C@@H]1CCCCO[C@@H](CN(C)Cc2ccc(C(=O)O)cc2)[C@H](C)CN([C@H](C)CO)C(=O)c2cc(NC(=O)Nc3ccccc3)ccc2O1 | inactive
COc1ccc(S(=O)(=O)N(C)C[C@@H]2Oc3ncc(-c4ccncc4)cc3C(=O)N([C@H](C)CO)C[C@H]2C)cc1 | inactive
Cc1noc(C)c1NC(=O)N(C)C[C@@H]1Oc2cc(C#CCN(C)C)ccc2S(=O)(=O)N([C@@H](C)CO)C[C@@H]1C | inactive
O=C(CCCCCCC(=O)Nc1ccc([C@H]2O[C@@H](CSc3ccccn3)C[C@H](c3ccccc3)O2)cc1)NO | inactive
C[C@H]1CCCCO[C@H](CN(C)S(=O)(=O)c2cccs2)[C@@H](C)CN([C@@H](C)CO)C(=O)c2cc(NC(=O)Nc3ccc(C(F)(F)F)cc3)ccc2O1 | inactive
C[C@@H]1CN([C@@H](C)CO)C(=O)c2cc(NC(=O)c3ccncc3)ccc2O[C@@H]1CN(C)S(=O)(=O)c1ccc(F)cc1 | inactive
C[C@H](CO)N1C[C@H](C)[C@@H](CN(C)S(=O)(=O)c2ccc(Cl)cc2)Oc2ccc(NC(=O)CCN3CCOCC3)cc2CC1=O | inactive
O[C@H]1CCN(c2nccs2)C1 | inactive
Nc1c2ccccc2nc2ccccc12 | active
COc1ccc(-c2cnc3c(c2)C(=O)N([C@H](C)CO)C[C@@H](C)[C@@H](CN(C)C(=O)Cc2ccccn2)O3)cc1 | inactive
COc1ccc(S(=O)(=O)Nc2ccc3c(c2)C(=O)N([C@H](C)CO)C[C@@H](C)[C@H](CN(C)C(=O)Nc2cccc4ccccc24)O3)cc1 | inactive
COc1ccc(-n2c(N)cc(=O)[nH]c2=O)cc1 | inactive
COc1ccc(CN(C)C[C@H]2OCCCC[C@H](C)Oc3ccc(NC(=O)Nc4cccc5ccccc45)cc3C(=O)N([C@@H](C)CO)C[C@@H]2C)cc1 | inactive
O=C(NCc1cccc(F)c1)[C@@H]1[C@@H](CO)[C@@H]2Cn3c(cccc3=O)[C@H]1N2C(=O)c1cnccn1 | inactive
CCN(CC)CCOC(=O)C(c1ccccc1)c1ccccc1.Cl | inactive
Nc1cccc(C2=NCCN2)c1 | inactive
